Source: PubChem BioAssay AID1159580 (chemical genetic matrix, 2015)
Values joined by “and” are separate entries in the source; they are usually repeats but may differ in a detail not shown here. Identical values can stand only once. Out of some 5,500 compounds screened, about 2,000 (36%) were called active. Another 18% or so got no clear call; they are omitted. Cut-off read from the data, not from the text of the source: active = normalized growth mostly below about 0.91 (no sharp cut-off); inconclusive = no clear call, values can overlap the other calls; inactive = mostly above about 0.92. The list shows a part of the results.

Assay: chemical genetic growth profiling, strain panel (AID 1159580);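 note: tested at 20 µM; growth read once vehicle control cultures reached saturation at 30 °C; 1 = growth at the plate median or of vehicle wells; lower values mean less growth of the strain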
Conditions: S. cerevisiae deletion strains, growth OD

Measured: normalized growth

O=[N+]([O-])O[C@H]1CO[C@H]2[C@@H]1OC[C@H]2O[N+](=O)[O-]
inactive: locus YAL013W, strain DEP1, hits give low values 1.01 | locus YAL021C, strain ccr4, hits give low values 0.993 | locus YAL026C, strain drs2, hits give low values 1.01 | locus YAL030W, strain snc1, hits give low values 1 | locus YBL061C, strain skt5, hits give low values 1 | locus YBR009C, strain hhf1, hits give low values 1 | locus YBR021W, strain FUR4, hits give low values 1.01 | locus YBR023C, strain chs3, hits give low values 0.984 | locus YBR171W, strain sec66, hits give low values 0.993 | locus YBR229C, strain ROT2, hits give low values 1.01 | locus YBR231C, strain swc5, hits give low values 0.981 | locus YBR279W, strain paf1, hits give low values 0.978 | locus YCL011C, strain gbp2, hits give low values 0.99 | locus YCL016C, strain dcc1, hits give low values 0.97 | locus YCL029C, strain bik1, hits give low values 1.03 | locus YCL061C, strain MRC1, hits give low values 0.985 | locus YCL069W, strain vba3, hits give low values 0.999 | locus YCR088W, strain abp1, hits give low values 0.985 | locus YDL005C, strain med2, hits give low values 0.991 | locus YDL035C, strain GPR1, hits give low values 1.03 | locus YDL040C, strain nat1, hits give low values 0.999 | locus YDL074C, strain BRE1, hits give low values 1.01 | locus YDL101C, strain DUN1, hits give low values 1 | locus YDL134C, strain PPH21, hits give low values 1.01 | locus YDL185W, strain tfp1, hits give low values 1.01 | locus YDL192W, strain arf1, hits give low values 1.02 | locus YDR001C, strain nth1, hits give low values 0.991 | locus YDR069C, strain doa4, hits give low values 1 | locus YDR101C, strain arx1, hits give low values 0.989 | locus YDR137W, strain rgp1, hits give low values 0.971 | locus YDR159W, strain sac3, hits give low values 1.01 | locus YDR162C, strain NBP2, hits give low values 1.02 | locus YDR195W, strain ref2 0.977 | locus YDR297W, strain sur2, hits give low values 0.99 | locus YDR318W, strain mcm21, hits give low values 1.05 | locus YDR334W, strain swr1, hits give low values 0.991 | locus YDR335W, strain msn5, hits give low values 0.995 | locus YDR388W, hits give low values 1.02 | locus YDR392W, strain spt3, hits give low values 0.91 | locus YDR502C, strain sam2, hits give low values 1.03 | locus YEL003W, strain gim4, hits give low values 1 | locus YEL037C, strain rad23, hits give low values 0.995 | locus YEL061C, strain CIN8 (second series), hits give low values 0.99 | locus YEL061C, strain CIN8, hits give low values 1.01 | locus YER015W, strain faa2, hits give low values 1.01 | locus YER016W, strain bim1, hits give low values 1 | locus YER110C, hits give low values 1.02 | locus YER111C, strain swi4, hits give low values 0.979 | locus YER155C, strain BEM2 (second series), hits give low values 0.998 | locus YER155C, strain BEM2, hits give low values 1.01 | locus YER167W, strain BCK2, hits give low values 1.02 | locus YFR010W, strain ubp6, hits give low values 1 | locus YGL078C, strain dbp3, hits give low values 1.02 | locus YGL086W, strain mad1, hits give low values 1.01 | locus YGL167C, strain pmr1, hits give low values 1 | locus YGL173C, strain kem1, hits give low values 1 | locus YGL227W, strain vid30, hits give low values 0.986 | locus YGL240W, strain doc1, hits give low values 0.988 | locus YGL248W, strain PDE1, hits give low values 0.999 | locus YGL253W, strain hxk2, hits give low values 1.01 | locus YGR078C, strain PAC10, hits give low values 1.03 | locus YGR135W, strain pre9, hits give low values 1.04 | locus YHR013C, strain ard1, hits give low values 0.971 | locus YHR027C, strain rpn1, hits give low values 0.998 | locus YHR030C, strain SLT2, hits give low values 1.01 and 0.95 | locus YHR079C, strain IRE1 (second series), hits give low values 1.02 | locus YHR079C, strain IRE1, hits give low values 0.956 | locus YHR094C, strain hxt1, hits give low values 1.02 | locus YHR129C, strain ARP1, hits give low values 1.01 | locus YHR142W, strain chs7, hits give low values 0.991 | locus YHR200W, strain rpn10, hits give low values 1.02 | locus YIL066C, strain RNR3, hits give low values 1.02 | locus YIL073C, strain SPO22, hits give low values 1.06 | locus YIL125W, strain kgd1, hits give low values 1.01 | locus YIR030C, strain dcg1, hits give low values 1.01 | locus YJL092W, strain hpr5, hits give low values 0.999 | locus YJL095W, strain BCK1 (second series), hits give low values 0.992 | locus YJL095W, strain BCK1, hits give low values 1.01 and 0.925 | locus YJL115W, strain asf1, hits give low values 0.991 | locus YJL129C, strain trk1, hits give low values 0.991 | locus YJL134W, strain LCB3, hits give low values 1.02 | locus YJL154C, strain vps35, hits give low values 0.998 | locus YJL164C, strain tpk1, hits give low values 0.988 | locus YJL166W, strain qcr8, hits give low values 0.984 | locus YJL168C, strain set2, hits give low values 1 | locus YJL187C, strain SWE1 (second series), hits give low values 1.01 | locus YJL187C, strain SWE1, hits give low values 1
active: locus YGR252W, strain gcn5, hits give low values 1.3 [resistant]
